# Measured values as given in PubChem BioAssay (NCATS).
# Records with an inconclusive call do not appear. Entries that show only a call come without a potency. A number with no mark means an inactive call. Activity calls are given as the source filed them. The call rests on the fitted dose curve; in most records, active means well fitted curve in the direction sought with a large enough effect; inconclusive means small, poorly fitted or top-dose-only effect, or another doubt; inactive means no such curve, though single readings can be large; an effect the other way counts as inactive or inconclusive.
# Assays:
# [1] = target: Rap guanine nucleotide exchange factor 3 (Homo sapiens) (UniProt O95398); assay: Confirmatory qHTS for antagonist of cAMP-regulated guanine nucleotide exchange factor 3 (EPAC1) (AID 1645880); further: nearly all actives have a fitted effect of over 55% in size; further: potency means the concentration at half of the fitted maximal effect
# Outline: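 Nucleotide exchange uses 100 nM EPAC1, 250 nM RAP1B-BODIPY-GDP and 50 uM GDP, with compounds in a concentration-titration series. After 5 min at room temperature, fluorescence (480 nm ex/540 nm em) is read every 5 min for 30 min. Data are normalized to control ATA and DMSO.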
# [2] = target: Rap guanine nucleotide exchange factor 3 (Homo sapiens) (UniProt O95398); assay: Confirmatory qHTS for agonist of cAMP-regulated guanine nucleotide exchange factor 3 (EPAC1) (AID 1645881);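 further: EPAC1 catalysed release of BODIPY-GDP from Rap1B seen as fluorescence loss; nearly all actives have a fitted effect of over 75% in size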
# [3] = target: Rap guanine nucleotide exchange factor 4 (Homo sapiens) (UniProt Q8WZA2); assay: Confirmatory qHTS for agonist of cAMP-regulated guanine nucleotide exchange factor 4 (EPAC2) (AID 1645884);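 further: nucleotide exchange releases bodipy-GDP from Rap1 and this lowers its fluorescence; nearly all actives have a fitted effect of over 65% in size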
# [4] = target: Rap guanine nucleotide exchange factor 4 (Homo sapiens) (UniProt Q8WZA2); assay: Confirmatory qHTS for antagonist of cAMP-regulated guanine nucleotide exchange factor 4 (EPAC2) (AID 1645885); further: nearly all actives have a fitted effect of over 25% in size; further: potency means the concentration at half of the fitted maximal effect
# [5] = target: Rap guanine nucleotide exchange factor 3 (Homo sapiens) (UniProt O95398); assay: Counterscreen qHTS for antagonist of cAMP-regulated guanine nucleotide exchange factor 3 (EPAC1) (AID 1645888);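 further: fluorescence loss as bound BODIPY-GDP is released from Rap1B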
# Outline: (§1)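 Rap1B–BODIPY-GDP (250 nM) with 50 uM GDP; compounds pin-transferred to 9.74 nM–152 uM final (activator) or from 7.32 nM upwards (inhibitor). Fluorescence Ex/Em 480/540 nm read at 5 and 30 min, then after adding cAMP or buffer, at room temperature.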
# [6] = target: Rap guanine nucleotide exchange factor 3 (Homo sapiens) (UniProt O95398); assay: Counterscreen qHTS for agonist of cAMP-regulated guanine nucleotide exchange factor 3 (EPAC1) (AID 1645889); further: nearly all actives have a fitted effect of over 40% in size
# Outline: as §1
# Sequence of Rap guanine nucleotide exchange factor 4 (Homo sapiens) (Q8WZA2 whole entry, looked up): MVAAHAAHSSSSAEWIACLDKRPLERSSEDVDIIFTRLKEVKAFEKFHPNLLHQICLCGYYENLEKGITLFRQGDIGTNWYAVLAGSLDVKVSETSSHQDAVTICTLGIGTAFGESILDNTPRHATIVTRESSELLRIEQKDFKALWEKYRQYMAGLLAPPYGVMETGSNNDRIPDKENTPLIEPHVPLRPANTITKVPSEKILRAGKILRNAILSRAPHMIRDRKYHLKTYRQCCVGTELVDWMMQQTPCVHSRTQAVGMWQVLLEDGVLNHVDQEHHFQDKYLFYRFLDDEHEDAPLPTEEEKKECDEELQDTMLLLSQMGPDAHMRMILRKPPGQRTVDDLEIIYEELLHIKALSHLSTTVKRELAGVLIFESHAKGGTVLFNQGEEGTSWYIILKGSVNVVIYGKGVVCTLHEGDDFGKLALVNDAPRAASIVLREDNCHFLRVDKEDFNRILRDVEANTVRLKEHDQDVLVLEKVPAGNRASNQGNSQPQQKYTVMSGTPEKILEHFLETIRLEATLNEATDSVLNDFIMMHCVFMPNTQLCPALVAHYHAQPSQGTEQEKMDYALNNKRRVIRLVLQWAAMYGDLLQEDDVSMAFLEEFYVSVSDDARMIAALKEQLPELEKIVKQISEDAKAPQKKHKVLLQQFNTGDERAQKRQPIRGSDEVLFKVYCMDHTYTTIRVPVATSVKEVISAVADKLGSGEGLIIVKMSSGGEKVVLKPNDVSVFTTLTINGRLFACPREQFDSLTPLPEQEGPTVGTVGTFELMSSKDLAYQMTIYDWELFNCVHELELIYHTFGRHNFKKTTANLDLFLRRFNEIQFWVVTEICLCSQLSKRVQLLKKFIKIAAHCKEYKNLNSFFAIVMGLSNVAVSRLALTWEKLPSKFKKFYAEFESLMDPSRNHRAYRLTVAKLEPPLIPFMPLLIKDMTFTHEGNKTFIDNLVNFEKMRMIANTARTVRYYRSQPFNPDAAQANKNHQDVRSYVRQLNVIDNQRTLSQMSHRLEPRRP
# Sequence of Rap guanine nucleotide exchange factor 3 (Homo sapiens) (O95398 whole entry, looked up): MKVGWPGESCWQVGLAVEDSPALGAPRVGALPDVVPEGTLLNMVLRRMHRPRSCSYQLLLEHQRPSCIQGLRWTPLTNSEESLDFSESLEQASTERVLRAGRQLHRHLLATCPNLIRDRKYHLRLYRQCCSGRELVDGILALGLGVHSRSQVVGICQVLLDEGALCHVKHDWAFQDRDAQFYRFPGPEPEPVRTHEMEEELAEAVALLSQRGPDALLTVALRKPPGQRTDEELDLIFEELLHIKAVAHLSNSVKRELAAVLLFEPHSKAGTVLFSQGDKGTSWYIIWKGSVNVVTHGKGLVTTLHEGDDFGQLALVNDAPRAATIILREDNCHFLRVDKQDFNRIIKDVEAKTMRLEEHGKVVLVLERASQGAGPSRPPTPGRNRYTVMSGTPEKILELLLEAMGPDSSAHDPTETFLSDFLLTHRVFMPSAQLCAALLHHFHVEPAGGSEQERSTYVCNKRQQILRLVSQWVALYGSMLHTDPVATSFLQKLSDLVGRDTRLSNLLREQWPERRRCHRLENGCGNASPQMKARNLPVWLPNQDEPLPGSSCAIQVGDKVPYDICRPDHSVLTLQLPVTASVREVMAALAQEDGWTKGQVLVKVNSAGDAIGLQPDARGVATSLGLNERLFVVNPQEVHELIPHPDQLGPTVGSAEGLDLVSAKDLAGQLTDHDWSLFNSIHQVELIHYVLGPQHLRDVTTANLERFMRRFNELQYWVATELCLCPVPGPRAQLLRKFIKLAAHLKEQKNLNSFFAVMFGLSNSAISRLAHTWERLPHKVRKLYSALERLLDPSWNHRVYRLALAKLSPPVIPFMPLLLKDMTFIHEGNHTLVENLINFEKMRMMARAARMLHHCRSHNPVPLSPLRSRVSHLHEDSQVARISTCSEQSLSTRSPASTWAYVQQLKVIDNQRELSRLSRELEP
SMILES,Potency [1],Potency [2],activation [3],Potency [4],"activity change, negative = inhibition [5]",activation [6],Potency [3],Potency [5],Potency [6],outcome [4]
O=C(O)c1ccccc1NS(=O)(=O)c1ccc(N/N=C/c2ccc(O)c(O)c2)c([N+](=O)[O-])c1,8.91 µM (active),inactive,"-3.03% [at 17.1 µM, percent relative to cAMP agonist control]",inactive,-1.88% [at 30.8 µM],24.6% [at 30.8 µM],–,–,–,–
Cc1ccc2[nH]cc(C(c3ccccc3)c3ccc(C)s3)c2c1 (stereo unspecified),inactive,inactive,–,inactive,–,–,inactive,inactive,inactive,–
COc1ccc2nc(N3CCN(C(=O)C4CC4)CC3)sc2c1,inactive,inactive,–,–,–,–,inactive,inactive,inactive,inactive [at 12.7 µM]
Cc1nnc(N/N=C\c2ccc(-c3ccccc3[N+](=O)[O-])o2)n1N,inactive,inactive,"4.31% [at 17.1 µM, percent relative to cAMP agonist control]",inactive,7.63% [at 30.8 µM],36.2% [at 30.8 µM],–,–,–,–
C(=N\N1CCN(C(c2ccccc2)c2ccccc2)CC1)/c1ccc2c(c1)OCO2,inactive,inactive,–,84.9 µM (active),–,–,inactive,inactive,inactive,–
CCOC(=O)N1CCN(C(=O)c2cc(S(=O)(=O)N3CCc4ccccc43)ccc2OC)CC1,inactive,inactive,–,inactive,–,–,inactive,inactive,inactive,–
C=CCOc1ccc(/C=C2\SC(=S)N(NS(=O)(=O)c3ccccc3)C2=O)cc1,47.8 µM (active),inactive,–,42.6 µM (active),–,–,inactive,inactive,inactive,–
COc1ccc(S(=O)(=O)Nc2ccc(OCC(=O)O)cc2)c2ccccc12,inactive,inactive,–,47.8 µM (active),–,–,inactive,inactive,inactive,–
CCCCCC1CCC(c2ccc(C(N)=O)cc2)CC1 (stereo unspecified),inactive,inactive,–,inactive,–,–,inactive,inactive,inactive,–
Cc1ccc(Cn2c(SCC(=O)N/N=C/c3ccc(C)o3)nc3ccccc32)cc1,47.8 µM (active),inactive,–,inactive,–,–,inactive,inactive,inactive,–
O=C(CSc1nnc(CCc2ccccc2)n1-c1ccc(Cl)cc1)NCc1ccccc1,inactive,inactive,–,inactive,–,–,inactive,inactive,inactive,–
